# Source: PubChem BioAssay (NCATS)
# Inconclusive results are not listed. Values without a mark were called inactive. Calls of active or inactive are those of the source. Calls follow the shape of the dose curve; as a rule, active = well fitted inhibition curve with a large enough effect; inconclusive = small, poorly fitted or top-dose-only effect; inactive = flat fitted curve, though single readings scatter.
# Experiment: P-glycoprotein substrates identified in KB-8-5-11 adenocarcinoma cell line, qHTS therapeutic library screen (AID 1346987); also: nearly all actives have a fitted effect of over 65% in size
# Conditions: KB-8-5-11 (P-gp overexpressing) viability, CellTiter-Glo, 72 h; series mostly up to 44.5 µM; activity change, negative = cytotoxicity: at the top concentration
# Method in brief: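 Human cervical adenocarcinoma KB-8-5-11 cells, selected in colchicine to over-express P-gp and assayed without it, were exposed for 72 h to titrated compounds. An ATP-based luminescent viability signal gave AC50.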
# % is scaled to controls: 0 for no effect and ±100 for the full control effect.
SMILES,"activity change, negative = cytotoxicity",outcome
C[C@@H]1CC[C@]2(C(=O)O[C@@H]3O[C@H](CO[C@@H]4O[C@H](CO)[C@@H](O[C@@H]5O[C@@H](C)[C@H](O)[C@@H](O)[C@H]5O)[C@H](O)[C@H]4O)[C@@H](O)[C@H](O)[C@H]3O)CC[C@]3(C)C(=CCC4[C@@]5(C)C[C@@H](O)[C@H](O)[C@@](C)(CO)C5CC[C@]43C)C2[C@H]1C (some centres not stated),2.95% [at 9.29 µM],
C=C1CC[C@@]2(OC1)O[C@H]1CC3[C@@H]4CC=C5C[C@H](O[C@H]6OC[C@@H](O)C(O)[C@@H]6O[C@@H]6O[C@@H](C)[C@H](O)[C@@H](O[C@@H]7O[C@H](CO)[C@@H](O)[C@H](O)[C@H]7O)[C@H]6O)C[C@@H](O)[C@]5(C)C4CC[C@]3(C)[C@H]1[C@@H]2C (some centres not stated),2.38% [at 9.29 µM],
CC1(C)CC[C@]2(C(=O)O)CC[C@]3(C)C(=CCC4[C@@]5(C)C[C@H](O)[C@H](O[C@@H]6O[C@H](CO)[C@@H](O)[C@H](O)[C@H]6O)[C@@](C)(CO)C5[C@H](O)C[C@]43C)[C@@H]2C1 (some centres not stated),4.61% [at 17.3 µM],
CC(=O)[C@@H]1C[C@H](C(C)(C)O[C@@H]2O[C@H](CO)[C@@H](O)[C@H](O)[C@H]2O)CC[C@@]2(CO)OC(=O)C[C@@H]12,,inactive [at 17.3 µM]
NC1Nc2ccccc2C1(N)CC1NC(=O)C(Cc2ccccc2)NC(=O)C(Cc2ccccc2)NC1=O (configuration not stated),5.46% [at 17.3 µM],
O=C(OC(C(F)(F)F)C(F)(F)F)N1CCN(Cc2cccc(Oc3ccccc3)c2)CC1,-8.78%,
CC1CCC2C(C)(C)C(O)C(O)CC2(C)C12Cc1c(O)cc(CO)c(C=O)c1O2 (configuration not stated),5.06% [at 17.3 µM],
